# In PubChem BioAssay (Tox21):
# Records with an inconclusive call do not appear. The source made the active and inactive calls. The call rests on the fitted dose curve; in most records, active means well fitted activation curve with a large enough effect; inconclusive means small, poorly fitted or top-dose-only effect; inactive means flat fitted curve, though single readings scatter. Non-standard residues stand in square brackets, D forms with d. Residues, ends and D or L forms follow the SMILES beside them. Orn = NCCC[C@H](N)C(=O)O
# Test: qHTS assay to identify small molecule phospholipidosis (PLD) inducers (AID 1259344)
# Conditions: HepG2 phospholipidosis, LipidTOX Red imaging, 24 h; series mostly up to 38.3 µM; PLD induction: at the top concentration
# How it was run: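 Accumulated phospholipid, stained red by LipidTOX during 24 h compound treatment of HepG2 cells at 37 C, is quantified from images as pit number and intensity, normalised per cell using Hoechst-stained nuclei.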
# On the % scale 0 is the no-effect control and ±100 the full control effect.
Compound,PLD induction,Potency
CN(Cc1ccccc1)Cc1ccccc1,-0.752% (inactive),–
O=C(O)COc1ccc(C(=O)c2cccs2)c(Cl)c1Cl,–,inactive
Nc1cc(Cl)c(NC2=NCCN2)c(Cl)c1,-0.309% (inactive),–
CCOC(=O)Cc1ccc(-c2ccccc2)cc1,-0.178% (inactive),–
CC1(C)S[C@@H]2[C@H](NC(=O)[C@H](N)c3ccc(O)cc3)C(=O)N2[C@H]1C(=O)O,2.74% (inactive),–
NCCCC(=O)O,-1.08% (inactive),–
CC(C)(O/N=C(\C(=O)N[C@@H]1C(=O)N2C(C(=O)[O-])=C(C[n+]3ccccc3)CS[C@H]12)c1csc(N)n1)C(=O)O,-0.632% [at 15.5 µM] (inactive),–
O=C[C@H](O)[C@@H](O)[C@@H](O)[C@H](O)CO,1.3% (inactive),–
CCN(CC)CCn1c(=O)c(Cc2ccc(OC)cc2)nc2ccccc21,1.39% [at 7.66 µM] (inactive),–
CCc1cn([C@H]2C[C@H](O)[C@@H](CO)O2)c(=O)[nH]c1=O,-0.499% (inactive),–
CCOC(=O)COc1ccc2c(=O)cc(-c3ccccc3)oc2c1,–,inactive
O.O.O.O.O.O.O.O=S(=O)([O-])[O-].[Co+2],-1.76% (inactive),–
CC/C(=C(/CC)c1ccc(OP(=O)(O)O)cc1)c1ccc(OP(=O)(O)O)cc1,5.02% (inactive),–
CC(=O)O[C@H]1C[C@@H]2CC[C@@H]3[C@H](CC[C@@]4(C)[C@H]3C[C@H]([N+]3(C)CCCCC3)[C@@H]4OC(C)=O)[C@@]2(C)C[C@@H]1[N+]1(C)CCCCC1,-0.982% (inactive),–
CC(C)C[C@@H]1NC(=O)[C@H](CCCN)NC(=O)[C@H](C(C)C)NC(=O)[C@@H]2CCCN2C(=O)[C@@H](Cc2ccccc2)NC(=O)[C@H](CC(C)C)NC(=O)[C@H](CCCN)NC(=O)[C@H](C(C)C)NC(=O)[C@@H]2CCCN2C(=O)[C@@H](Cc2ccccc2)NC1=O (cyclo(V[Orn]L[dF]PV[Orn]L[dF]P)),-0.87% (inactive),–
